TDP1 cell CPT = DT40-hTDP1 cell growth loss with CPT | chicken DT40 Tdp1-/-;hTDP1 cells + 20 nM CPT, ATP luminescence, 48 h | Potency, µM (series often up to 46.2 µM), for inactives: top-dose activity change, negative = growth inhibition, most hits filed as inhibitors | 420,000 tested, 12% active | AID 686979; further: potency means the concentration at half of the fitted maximal effect; nearly all actives have a fitted effect of over 55% in size
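Cell growth measured by CellTiter-Glo luminescence after a minimum 48 h, 37 C compound exposure with 20 nM CPT in Tdp1-knockout DT40 cells stably expressing hTDP1, seeded 400/well; qHTS titration format.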
IL-1B inflam inh = inhibitors of inflammasome signaling (IL-1 beta secretion) | THP-1 LPS/ATP IL-1B secretion, AlphaLISA, 16 h; stronger effect = lower value | activity change, % at 57.5 µM | 360,000 tested, 4.7% active | AID 743279; in the data active means activity change below about -50%; inconclusive means mostly about -30% to -49%
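Secreted IL-1B measured by AlphaLISA bead assay after 16 h compound exposure of THP-1 cells; compounds (final up to 57.5 uM) added 1 h before LPS (250 ng/mL) and ATP (1.25 mM) stimulation; lower signal means less secretion.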
HT1080NT lethal = kills 2HG-producing HT-1080-NT fibrosarcoma cells; HT-1080-NT fibrosarcoma viability, CellTiter-Glo ATP luminescence, 48 h; Potency, µM (doses to about 46.1 µM), for inactives: top-dose activity, negative = less viability, hits mostly cytotoxic; 360,000 tested, 1.6% active;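 further: NT is the 2HG producing partner of a matched IDH1 knockdown line; potency means the concentration at half of the fitted maximal effect; 0% = DMSO-treated cells and -100% = media-only wells without cells; nearly all actives have a fitted effect of over 55% in size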
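Fibrosarcoma NT cells, 750 per well in 5% FBS RPMI, were exposed to compound for 48 hours. Viability: CellTiter-Glo luminescence.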
TDP1 cell noCPT = qHTS for Inhibitors of human tyrosyl-DNA phosphodiesterase 1 (TDP1): qHTS in cells in absence of CPT. DT40 Tdp1-/- hTDP1 cells, no CPT, ATP luminescence, 48 h. 420,000 tested, 15% active. Potency, µM (top dose mostly 46.2 µM), for inactives: at the highest dose activity change, negative = growth inhibition, most hits filed as inhibitors; further: potency means the concentration at half of the fitted maximal effect; nearly all actives have a fitted effect of over 55% in size
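Stably hTDP1-transfected Tdp1-null chicken DT40 cells were treated with library compounds minus camptothecin and grown for at least 48 hr at 37 °C, after which cellular ATP was quantified by luminescence.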
HT1080 IDH1KD tx = kills HT-1080 cells with IDH1 knockdown. HT-1080 IDH1 knockdown viability, ATP luminescence, 48 h. Potency, µM (doses to about 46.1 µM), without a hit: at the highest dose activity, negative = toxicity, hits mostly cytotoxic. 360,000 tested, 2% active;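 further: potency means the concentration at half of the fitted maximal effect; 0% = DMSO wells and -100% = cell-free medium wells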
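After a 2 h attachment period, IDH1KD HT-1080 cells took pin-transferred compound for 48 h at 37 °C; ATP-based luminescence after 10 min room-temperature reagent incubation reported viability.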
uPA generation = blocks generation of uPA at the cell surface; 330,000 tested, 0.31% active; Potency, µM (series often up to 38.3 µM), inactives show at the top dose activity change, negative = inhibition, usual class: inhibitors; cell surface uPA generation assay, qHTS; active means well fitted inhibition curve with a large enough effect; inconclusive means small, poorly fitted or top-dose-only effect; inactive means no such curve, though single readings can be large or run the other way; tested in mouse RAW 264.7 cells; further: potency means the concentration at half of the fitted maximal effect; nearly all actives have a fitted effect of over 55% in size
* marks the source's active call; other numbers are inactive results; ? = inconclusive; . = no result given; [ ] = another dose, or the depositor's remark. In the library only some 19% were active in any assay of this set; here they are far more common. Unless noted, the call rests on the fitted dose curve; in most records, active means well fitted curve in the direction sought with a large enough effect; inconclusive means small, poorly fitted or top-dose-only effect, or another doubt; inactive means no such curve, though single readings can be large; an effect the other way counts as inactive or inconclusive. Unless noted, on the % scale 0 is the no-effect control and ±100 the full control effect.

SMILES	TDP1 cell CPT	IL-1B inflam inh	HT1080NT lethal	TDP1 cell noCPT	HT1080 IDH1KD tx	uPA generation
Cc1ccc(S(=O)(=O)c2cn(CC(=O)Nc3ccccc3)c3cc4c(cc3c2=O)OCO4)cc1	-1%	.	.	-9%	.	.
C=CCOC(=O)C1=C(C)NC(SCC(=O)Nc2nccs2)=C(C#N)C1c1ccc(Cl)cc1 (configuration not stated)	22µM*	-6	?	32µM*	?	-6%
COc1ccc(Cc2c(C)nc(N)nc2Cl)cc1	?	0	2%	-8%	-9%	-4%
CSc1ncccc1C(=O)NNC(=O)c1ccc(NS(=O)(=O)c2cccs2)cc1	0%	-6	0%	9%	1%	0%
O=C(Nc1ccccc1)c1ccc(Br)c(S(=O)(=O)Nc2ccccn2)c1	6%	0	0%	3%	-2%	1%
Cc1ccc2nc(-c3ccc(C)s3)c(Nc3ccc4c(c3)OCCO4)n2c1	23µM*	.	.	?	.	.
CCCCCCC=C1CCC(CN2CCCC2)C1=O (configuration not stated)	2.9µM*	-22	?	4.1µM*	?	.
Cc1ccc(NC(=O)c2ccc(Cl)c(N3C(=O)C=CC3=O)c2)cc1	1.2µM*	-56*	?	2.1µM*	?	-4%
Cc1cccc(NC(=O)c2sc3nc(-c4ccccc4)cn3c2C)c1C	0.52µM*	.	.	?	.	.
CCCCn1c(-c2ccsc2)nc2c1c(=O)[nH]c(=O)n2CCC	?	40	0%	?	7%	-1%
Cc1cc(=O)oc2c3c(cc(OCC(=O)NCc4cccnc4)c12)OC(C)(C)CC3	?	-17	-3%	?	-10%	-9%
COc1ccc(NC(=O)Cc2coc3cc(C)cc(C)c23)c(OC)c1	21µM*	.	.	?	.	.
O=C1/C(=C/c2ccco2)SC(=S)N1CCC(=O)N1CCCCC1CCO (configuration not stated)	-78%	-76*	-7%	21µM*	-2%	-8%
CCn1c(-c2csc3c2CCCC3)n[nH]c1=S	29µM*	-5	12%	23µM*	13%	1%
CCCN1CCc2c(sc(NC(=O)c3ccc(S(=O)(=O)N(C)c4ccccc4)cc3)c2C(N)=O)C1	21µM*	-16	-24%	?	?	-27%
COc1cc(CCC(=O)OCC(=O)Nc2ccc(F)c(F)c2)cc(OC)c1OC	-4%	7	-1%	-11%	-3%	2%
CC(C)Oc1ccc(CNC(=O)C2=Cc3ccccc3OC2)cc1	21µM*	.	.	?	.	.
CC(=O)Nc1ccc(NC(=O)COC(=O)c2ccccc2OCc2cccc(Br)c2)cc1	-26%	.	.	-19%	.	.
CSCCC(NC(=O)c1ccc(Cl)cc1Cl)C(=O)NNC(=O)c1ccncc1 (configuration not stated)	-8%	-24	0%	11%	3%	5%
CCCS(=O)(=O)c1c(S(=O)(=O)CCC)c2cnccn2c1C(=O)c1ccc(CC)cc1	3%	-12	-8%	?	-7%	-4%
Cn1c(Oc2ccccc2)nc2c1c(=O)n(Cc1ccc(Cl)cc1Cl)c(=O)n2C	15µM*	.	.	16µM*	.	.
COC(=O)c1ccc(S(=O)(=O)N2Cc3ccccc3C2)cc1	8%	33	3%	-25%	0%	-1%
CN(C1=C(N2CCCCC2)C(=O)c2ccccc2C1=O)c1ccccc1	15µM*	-82*	?	21µM*	?	9%
COc1ccc(OC)c2[nH]c(C(=O)N/N=C/c3ccccc3O)cc12	5.2µM*	84	?	3.7µM*	?	?
CCOc1cc(/C=N/NC(=O)c2ccc(=O)n(C)c2)ccc1O	0%	9	23%	-5%	13%	-1%
